Results on 102 compounds are retold here after ChEMBL document CHEMBL3988442, “University of Dundee, Small-Polar-MMV Screening Library” (2021).

The campaign covered roughly 48,000 compounds. About 13,000 (27%) showed an effect of 50% or more. This is one part of the list.

For this assay, the system named is Wolbachia pipientis. Briefly: Anti-Wolbachia Cell-Based Screen. The class given is functional. Also noted: scale not given: in the data most compounds retested in dose-response had high values. The note with it: 5 µM.
Turning to `CC(C(=O)NCCCN1CCCCCC1=O)n1cncn1` (configuration not stated), the “Percent Effect” value is on record as -4.192%.
Under `CCC(C)(NCC(=O)NC(=O)NC)c1nc(C)cs1` (configuration not stated) stands -8.328%.
For `CCc1ccc(C(=O)N2CCC3(CCC(=O)N(CCN(C)C)C3)CC2)[nH]1` the value was -7.538%.
For `Cc1nc(C(C)NC(=O)NCc2nccn2CC(C)C)cs1` (configuration not stated) the value was -2.713%; for `O=C(NCCOc1ncc(Cl)cc1Cl)c1ccoc1`, 25.9%.
With `C[C@@H](NCc1cccc(Cl)c1)c1onc(-c2ccccc2)c1C(=O)O`, the “Percent Effect” value is -2.837%.
For `Cc1cnn(C2CCCN(C(=O)CCc3nccs3)C2)c1` (configuration not stated) the value was -0.76%.
Under `Oc1ccc(Br)c(CNc2cccc(-c3nnc[nH]3)c2)c1` stands -21.72%.
Under `O=C(COC1CCCCC1)N1CCN(C(=O)Cc2ccccn2)CC1` stands -7.801%; under `Cc1ncsc1CCC(=O)NCc1cc2n(n1)CCN(C(=O)N(C)C)C2`, -5.05%; under `CCc1nccn1C1CCCN(C(=O)c2ccnc(N(C)C)c2)C1` (configuration not stated), 1.194%.
On to `O=C1CCCN1c1cccc(CNCc2cc(F)ccc2F)c1`, for which the “Percent Effect” value was -5.013%.
Under `Cc1noc(C)c1C(=O)NCc1ccc(N2CCOC(C)C2)nc1` (configuration not stated) stands 6.815%.
Regarding `Cc1nc(COCc2cnc3n2CCN(CC2CCC2)C3C)cs1.O=C(O)C(F)(F)F` (configuration not stated), the “Percent Effect” value is listed as -9.854%.
Under `N#Cc1ccc(N2CCC(c3nccn3Cc3cscn3)CC2)nc1` stands 4.95%; under `O=C1NCCCCC1Sc1nnc(-c2cccnc2)n1C1CC1` (configuration not stated), -7.436%; under `COCCOCCNC(=O)N1CCc2c(F)ccc(F)c2C1`, -0.5371%.
For `CCN(CC)c1ccc(C(=O)NCc2cccnc2-n2cncn2)cn1` the value was 14.25%; for `NCC1Cc2cc(-c3nccc(N4CCC(O)CC4)n3)cc(Cl)c2O1` (configuration not stated), -10.94%; for `CSc1ncccc1C(=O)Nc1ccc(Cn2ccccc2=O)cc1`, 85.69%.
For `CC(=O)N1N=C(c2ccccc2)OC1C(=O)NCCc1ccc(O)cc1` (configuration not stated) the value was 114.8%.
Regarding `N#Cc1ccnc(N2CCC(c3nccn3Cc3cscn3)CC2)c1`, the “Percent Effect” value is listed as 9.295%.
Under `Cc1nc(C2CCCN(S(C)(=O)=O)C2)sc1Br` (configuration not stated) stands 114.6%; under `O=S(=O)(N1CCOCC1)N1CCCC(c2ccccn2)C1` (configuration not stated), 113%; under `CCOCC(=O)N1CC[C@H]2OCC[C@@]2(COc2ncccc2F)C1.O=C(O)C(F)(F)F`, -3.289%.
`COc1ccc(C2(C(=O)N3C[C@@H](C(=O)O)[C@H](C(C)C)C3)CC2)cc1`: the “Percent Effect” value was 6.312%.
Under `COCCn1ccc2ccc(NC(=O)NCc3noc(C)n3)cc21` stands -17.56%; under `Cc1cc(C(=O)NCc2cc(C)oc2C)no1`, 107.3%; under `COCCN1CCN(Cc2noc(C3CC3)n2)CC1C` (configuration not stated), -13.95%.
Turning to `CNC(=O)C1CCN(c2ncnc3c2CCN(C(=O)C2CC2)C3)C1` (configuration not stated), the “Percent Effect” value is -3.996%.
Under `c1cc(CN2CCC(n3cc(CN4CCCC4)nn3)CC2)cs1` stands 0.307%.
As to `Cc1cc(C)n(CCNCc2cc(-c3ccc(Cl)cc3)c[nH]c2=O)n1`, the “Percent Effect” value turned out to be 101%.
For `N#Cc1ccc(CNC(=O)C2=NN(c3ccccc3)C(=O)CN2)cc1` the value was -19.54%; for `Cc1ccc2c(c1)C(N(C)C)CC21CCN(CCO)CC1.O=C(O)C(F)(F)F.O=C(O)C(F)(F)F` (configuration not stated), 1.059%.
Take `CC(=O)NC1CCCN(C(=O)Nc2nnc(C(C)C)s2)C1` (configuration not stated): the “Percent Effect” value is -25.39%.
Under `COCC(C)N(Cc1ccccc1OC)C(=O)c1cc(C)[nH]c(=O)c1` (configuration not stated) stands -10.95%; under `Cc1nc(N(Cc2ccncc2)CC2CCCO2)c2ccsc2n1` (configuration not stated), 2.161%.
For `O=C(Cn1nc(C(F)(F)F)c(Br)c1C1CC1)N1CCOCC1` the value was 103.1%; for `Cc1ccc(C2(O)CCN(Cc3nnc(-c4cccnc4)o3)CC2)nc1`, -8.871%.
Under `CN1CCCC(Cc2cc(N(C)C)ncn2)C1` (configuration not stated) stands 94.81%.
`CCC(Nc1nccc(C2CCCC2)n1)c1ncccc1C` (configuration not stated): the “Percent Effect” value was found to be -9.409%.
For `Cc1ccc(S(=O)(=O)Cc2noc([C@@H]3C[C@@H](O)CN3)n2)cc1` the value was 5.528%.
For `CCCc1cnc(C)nc1N1CCC(F)(F)CC1` the value was -3.547%.
Under `O=C(c1cccn1Cc1cccs1)N1CCN2CCCCC2C1` (configuration not stated) stands 106.1%; under `CC(C)OCc1cccc(NC(=O)N(C)Cc2ncnn2C)c1`, -5.342%.
In the case of `CN(C)C(=O)C1CCCN1CCCNC(=O)c1ccccc1F` (configuration not stated), the “Percent Effect” value is recorded as 12.21%.
For `CCc1cc(N2CCC(NCCc3ccc(C)o3)CC2)nc(C)n1` the value was 97.78%; for `CCOc1ccc2nc(CN3CCOC(CN)C3)ccc2c1` (configuration not stated), 8.772%; for `COCCN1C[C@H]2CC[C@@H]1CN(Cc1cc(=O)c3cc(C)ccc3[nH]1)C2`, -2.085%.
Under `COc1ccccc1OCC(=O)NS(=O)(=O)c1cc(F)ccc1F` stands -8.021%; under `CN(C(=O)COC1CCCC1)C1CCN(CC2CCOC2)CC1` (configuration not stated), -27.33%.
For `CCOC1CCC2(CCN(C(=O)c3csnn3)CC2)c2ccccc21` (configuration not stated) the value was 117.6%.
As for `Cc1ccccc1C(C(=O)N(C)Cc1cnn(C)c1)N(C)C` (configuration not stated), the “Percent Effect” value was -13.96%.
Under `CCc1ncc2c(n1)CN(CC(=O)NC1CCCCNC1=O)CC2` (configuration not stated) stands -10.76%; under `Cc1ccccc1CNc1ccc(S(N)(=O)=O)c(C(F)(F)F)c1`, -19.7%; under `CCCn1cnc2c1CN(C(=O)c1ccc(F)cc1)[C@H](C(=O)OC)C2`, 6.422%.
Under `Cc1ccc(NC(=O)c2cc(S(=O)(=O)N3CCCCC3)c[nH]2)cc1F` stands 1.173%; under `CNC(=O)C(C)(C)N1CCC[C@H]1C(=O)NCCN(C)C.Cl`, 11.97%; under `Cc1ccc(-c2cnc(CCC(=O)NCCN3CCOCC3)o2)cc1C`, 7.661%.
Under `COC(=O)C1CN(Cc2ccccc2C(C)(C)C#N)CCO1` (configuration not stated) stands 1.007%.
As to `O=C1NCCO[C@H]2CN(C(=O)CC3Cc4ccccc4C3)CC[C@@H]12`, the “Percent Effect” value came to -17.08%.
With `CN(C)S(=O)(=O)c1csc(C(=O)N2CCC(C(N)=O)CC2)c1`, the “Percent Effect” value was 3.976%.
`O=C1CNc2ncnc(Nc3cnn(Cc4ccc(F)cc4)c3)c2N1`: the “Percent Effect” value came out at 101.7%.
As to `CC(C)CN1CC(O)CN(C(=O)c2cccc(C(F)(F)F)c2)CC1=O` (configuration not stated), the “Percent Effect” value came to 93.47%.
Under `O=C(O)C(F)(F)F.c1ccc(OCc2noc3c2CN(c2ncccn2)CC3)nc1` stands 2.544%; under `COc1ccc(CC(=O)NC2(C)CCS(=O)(=O)C2)cc1F` (configuration not stated), 7.488%.
For `CC(C)c1cc(NCC(O)CO)n2nccc2n1` (configuration not stated) the value was 7.798%.
In the case of `Cn1nccc1CN1CCCC(COc2ccccc2F)C1` (configuration not stated), the “Percent Effect” value worked out at 162.8%.
As for `Cn1c2c(c(=O)n1C)CN(C(=O)c1ccco1)CCC2`, the “Percent Effect” value came to 0.5105%.
Under `Cc1nc(CN(C)C2CCCN(c3cccnn3)C2)no1` (configuration not stated) stands -8.023%; under `Cc1nn(C)cc1-c1ccnc(NCCN)n1`, 0.4357%; under `CC(=O)Nc1ccc(Oc2cccc(CN3CCCC3)c2)cc1`, -8.686%.
Under `CCC(=O)N1CCC(c2nc3ccc(NC(C)C)cn3n2)CC1` stands -7.587%; under `CO[C@H]1CCN(c2ccc(C)nn2)[C@H]1Cc1cnn(C)c1`, -0.6949%; under `O=C(CSCCN1CCOCC1)N1CCc2ccccc2C1`, 125%.
For `O=c1oc(-c2ccc(F)cc2)nn1CN1CCN(CC2CC2)CC1` the value was 89.16%; for `O=C(Cc1cccc(F)c1)N1CCCCC1c1ccn2ccnc2n1` (configuration not stated), 7.751%; for `Cc1cc(F)c2c(c1)CCCN2C(=O)c1cncc(Br)c1`, 14.39%.
Turning to `COCCc1noc(-c2ccc(-c3ccc(N)nc3)nc2)n1`, the “Percent Effect” value was 3.848%.
Under `CO[C@H]1CN(S(=O)(=O)c2ccc(F)cc2)C[C@@]12CCCO2` stands 187.7%; under `O=C(O)C(F)(F)F.O=S(=O)(C1CC1)N1CC[C@@H]2[C@@H]1CCN2Cc1cccs1`, 10.91%; under `Cc1nc(C2CCCN(C(=O)CCCn3ccnc3C)C2)no1` (configuration not stated), -5.463%.
For `CCc1n[nH]c(C2CN(C(=O)c3ccnc(C)n3)CCO2)n1` (configuration not stated), the “Percent Effect” value stood at 98.73%.
For `COc1ccc2c(c1)CN(c1nc(C)cc(C)n1)CC2` the value was -6.244%; for `Cc1cc(C(F)(F)F)nc(C2(C)CCCN2CC(N)=O)n1` (configuration not stated), 81.01%; for `O=C(CNC(Cn1cccn1)c1ccccc1)Nc1cnccn1` (configuration not stated), 104.7%.
Under `Cc1cc(NCc2cccnc2)n2nc(C)cc2n1` stands 12.04%.
As to `N#Cc1cc(NC(=O)c2ccccn2)ccc1N1CCC(O)CC1`, the “Percent Effect” value is recorded as -12.43%.
`CCn1nnc2c1C(COC)CN(Cc1ccco1)C2` (configuration not stated): the “Percent Effect” value was determined as 114.9%.
For `Clc1cccc2c3c([nH]c12)CCN(Cc1cc2n(n1)CCCNC2)C3` the value was -3.179%.
In the case of `COc1ccc(C2=CCN(C(=O)CN(C)Cc3ccoc3)CC2)cc1`, the “Percent Effect” value is listed as 39.3%.
Take `CN(Cc1c(F)cccc1Cl)C(=O)c1cnn(CCN2CCCCC2)c1`: the “Percent Effect” value is reported as 4.459%.
Under `Cc1ccc(C)c(-n2ncc(C(=O)N(C)CCc3ccccn3)c2N)c1` stands 159.7%; under `Cc1c(CN2CC[C@@H](N3CCC(O)CC3)[C@H](O)C2)[nH]c2ccc(F)cc12`, 105.6%.
Under `O=C(c1cccnc1-n1cncn1)N1CCN(CC2CC2)CC1` stands -14.6%.
For `CCn1c(C)cc(C(=O)N2CCCC(c3nc(C)no3)C2)c1C` (configuration not stated) the value was 12.03%.
With `CN(Cc1ccccc1)CC1CC2(CO1)CN(Cc1nccs1)C2` (configuration not stated), the “Percent Effect” value was 11.68%.
For `CN(CC(=O)N1CCN(c2ccccc2F)CC1)c1cnccn1` the value was 4.093%; for `COc1cccc(-c2noc(C3CCN(CC4CCCCC4)C3)n2)c1.Cl` (configuration not stated), 96.8%; for `Cc1cccc(-c2nc(C)nn2CC(=O)NC(C)C)c1`, 108.3%.
For `Cc1nc(COCc2nc3c(o2)CN(C(=O)c2ccc[nH]2)C3)cs1.O=C(O)C(F)(F)F` the value was -0.815%; for `O=C(O)C1(Cc2cc(-c3ccccc3F)no2)CCOCC1`, 118.9%.
